Experimental data taken from PubChem BioAssay (EPA / NIEHS).
Records with an inconclusive call do not appear. Some structures have more than one record in an assay (separate samples or runs), and their calls can disagree. Calls of active or inactive are those of the source. The calls were made as follows: active = hit-call score of the fitted dose curve at least 0.9, where 1 is the maximum; inconclusive = response in the unintended direction; inactive = score below 0.9. Where a SMILES comes first, the peptide text is derived from it. [ ]: non-standard residue; d: D form. pGlu = O=C1CC[C@@H](C(=O)O)N1

How the values were obtained:
[1] = target: Cellular tumor antigen p53 (Homo sapiens) (UniProt P04637); assay: TOX21_p53_BLA_p2_ratio: Tox21 HCT-116 p53 Agonism Beta-lactamase Assay, Ratio, Phase 2 (AID 2283592)
Chain of Cellular tumor antigen p53 (Homo sapiens) (P04637 whole entry, looked up): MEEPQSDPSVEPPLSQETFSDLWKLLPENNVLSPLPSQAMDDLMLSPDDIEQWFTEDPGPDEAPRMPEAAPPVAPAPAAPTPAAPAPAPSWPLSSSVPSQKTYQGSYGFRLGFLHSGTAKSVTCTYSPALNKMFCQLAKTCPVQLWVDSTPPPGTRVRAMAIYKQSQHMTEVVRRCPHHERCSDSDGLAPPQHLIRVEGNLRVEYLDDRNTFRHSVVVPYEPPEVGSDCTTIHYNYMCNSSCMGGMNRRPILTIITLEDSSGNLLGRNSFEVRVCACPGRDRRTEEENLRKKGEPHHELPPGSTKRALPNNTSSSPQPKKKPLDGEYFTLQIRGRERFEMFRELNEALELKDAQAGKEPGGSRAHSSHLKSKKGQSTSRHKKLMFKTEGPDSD
Outline: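 HCT116 p53-bla; 4000 cells/well; 5 h pre-incubation; cpd in DMSO, 217-fold dilution; 16 h 37C/5% CO2; CCF4-AM 2 h RT; Ex 405, Em 460/530 ratio; DMSO = baseline; positive fitting direction.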

[2] = TOX21_p53_BLA_p3_viability: Viability Assessment in the Tox21 HCT-116 p53 Agonism Beta-lactamase Assay, Phase 3 (AID 2283593);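 also: cells exposed to compound for 16 h before reading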
Outline: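 Cellular ATP was quantified by CellTiter-Glo luminescence, read after 30 min at room temperature. Beforehand, HCT116 cells (4000/well) received compound 5 h post-seeding, 217-fold diluted from DMSO, then incubated 16 h at 37C.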

[3] = target: Cellular tumor antigen p53 (Homo sapiens) (UniProt P04637); assay: TOX21_p53_BLA_p3_ratio: Tox21 HCT-116 p53 Agonism Beta-lactamase Assay, Ratio, Phase 3 (AID 2283596)
Outline: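 HCT116 p53-bla cells (4000/well) given compound in DMSO (217-fold dilution) after 5 h, incubated 16 h at 37C. CCF4-AM substrate 2 h at room temperature; 460/530 nm emission ratio, gain fitted against DMSO.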

[4] = TOX21_p53_BLA_p2_viability: Viability Assessment in the Tox21 HCT-116 p53 Agonism Beta-lactamase Assay, Phase 2 (AID 2283591);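 also: compound exposure lasted 16 h at 37 °C; actives lower the ATP signal meaning cytotoxicity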
Outline: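 Cytotoxicity readout: CellTiter-Glo ATP luminescence, 30 min at room temperature, after the beta-lactamase read. Cells were HCT116 exposed 16 h at 37C to compounds pin-transferred at 217-fold dilution from DMSO stocks.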

[5] = target: Cellular tumor antigen p53 (Homo sapiens) (UniProt P04637); assay: TOX21_p53_BLA_p4_ratio: Tox21 HCT-116 p53 Agonism Beta-lactamase Assay, Ratio, Phase 4 (AID 2283601)
Outline: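 Signal is the blue/green (460nm/530nm) ratio of cleaved versus uncleaved CCF4-AM substrate, read after 2 h substrate loading. Cells were HCT116 carrying the p53-responsive beta-lactamase reporter, dosed 16 h at 37C, 5% CO2; CellTiter-Glo measured in parallel.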

[6] = target: Cellular tumor antigen p53 (Homo sapiens) (UniProt P04637); assay: TOX21_p53_BLA_p5_ratio: Tox21 HCT-116 p53 Agonism Beta-lactamase Assay, Ratio, Phase 5 (AID 2283599)
Outline: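 Beta-lactamase reporter ratio (blue 460 nm over green 530 nm, 405 nm excitation) after 2 h CCF4-AM loading, in HCT-116 cells exposed 16 h at 37 C to compounds pinned at 217-fold dilution. Increases relative to DMSO baseline scored.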

[7] = TOX21_p53_BLA_p5_viability: Viability Assessment in the Tox21 HCT-116 p53 Agonism Beta-lactamase Assay, Phase 5 (AID 2283600)
Outline: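 4000 cells/well; 5 h pre-incubation; DMSO compounds pin-transferred, 217-fold dilution; 16 h, 37C/5% CO2; CCF4-AM 2 h RT; CellTiter-Glo 30 min RT; luminescence.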

[8] = TOX21_p53_BLA_p4_viability: Viability Assessment in the Tox21 HCT-116 p53 Agonism Beta-lactamase Assay, Phase 4 (AID 2283597);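 also: hits lower the luminescence signal meaning cytotoxicity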
Outline: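 Cells plated, 5 h pre-incubation; DMSO compounds pinned (217-fold dilution); 16 h, 37C/5% CO2; CCF4-AM 2 h RT; CellTiter-Glo 30 min RT; luminescence read.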

Measured: AC50

Nc1ccc(S(=O)(=O)O)cc1
inactive: [1] | [2] | [3]

CC(O)Cn1cnc2c1c(=O)n(C)c(=O)n2C (centres undefined)
inactive: [4] | [5]

CCCCCCCC/C=C\CCCCCCCCCCCC(=O)O
inactive: [4] | [6] | [5]

CC(C)=CCC/C(C)=C/CC/C(C)=C/CCC(=O)OC/C=C(\C)CCC=C(C)C
inactive: [4] | [5]

C[C@H](N)[C@H](O)c1cccc(O)c1
inactive: [1] | [2]

CCOC(=O)O[C@]1(C(=O)COC(=O)CC)CC[C@H]2[C@@H]3CCC4=CC(=O)C=C[C@]4(C)[C@H]3[C@@H](O)C[C@@]21C
inactive: [4] | [6] | [7] | [5]

C=C(C)C(=O)OC(C)C
inactive: [1] | [2]

CC1=C(C/C=C(\C)CCC[C@H](C)CCC[C@H](C)CCCC(C)C)C(=O)c2ccccc2C1=O
inactive: [4] | [5]

O=[N+]([O-])c1ccc(F)c(Cl)c1
inactive: [1] | [2]

CC(C)CNCC(C)C
inactive: [4] | [6] | [7] | [5]

CC[N+](C)(CC)CCOC(=O)C(O)(c1ccccc1)C1CCCCC1 (centres undefined)
inactive: [4] | [7]

Clc1ccnc(Cl)n1
inactive: [1] | [2]

Nc1cc(C(=O)O)ccc1Cl
inactive: [1] | [2]

c1ccsc1
inactive: [1]

O=C(CCC1CCN(Cc2ccccc2)CC1)c1ccc2c(c1)NCCCC2
inactive: [4] | [6] | [7] | [5]

CC[C@H](C)[C@H](NC(=O)[C@H](Cc1ccccc1)NC(=O)[C@H](C)NC(=O)[C@H](CC(=O)O)NC(=O)[C@H](CCCCN)NC(=O)[C@H](CO)NC(=O)[C@@H]1CCCN1C(=O)[C@@H]1CCC(=O)N1)C(=O)NCC(=O)N[C@@H](CC(C)C)C(=O)N[C@@H](CCSC)C(N)=O ([pGlu]PSKDAFIGLM-NH2)
inactive: [4] | [6] | [7] | [5]

C=CC(=O)OCC[N+](C)(C)C
inactive: [1]

CC(=O)Nc1ccc(OC(C)=O)cc1
inactive: [4] | [6] | [7] | [5]

O=c1[nH]c2ccc(Cl)cc2o1
inactive: [4] | [6] | [7] | [5]

COc1ccc2cc(CCC(C)=O)ccc2c1
inactive: [1] | [2] | [3] | [8] | [6] | [7]

CCn1cc(C(=O)O)c(=O)c2cc(F)c(N3CCN(C)CC3)cc21
inactive: [1] | [2] | [3] | [8] | [6] | [7] | [5]

CCN(CC)CCNC(=O)COc1ccc(Cl)cc1
inactive: [1] | [2] | [3] | [8]

Cc1ccc(O)c2ncccc12
inactive: [1] | [2] | [3] | [8] | [6] | [7] | [5]

CC(C)[C@@H](C)/C=C/[C@@H](C)[C@H]1CC[C@H]2/C(=C/C=C3\C[C@@H](O)CC[C@@H]3C)CCC[C@]12C
inactive: [1] | [2] | [3] | [8]

NNCCc1ccccc1
inactive: [1] | [2] | [3] | [8] | [6] | [7] | [5]
active: [8] 74.1 µM

O=C(O)CN1C(=O)c2cccc3cccc(c23)C1=O
inactive: [1] | [2] | [3] | [8] | [6]

COc1ccc2c(=O)c(C)c(-c3ccccc3)oc2c1CN(C)C
inactive: [1] | [2] | [3] | [8] | [6]

NCC[C@H](O)C(=O)N[C@@H]1C[C@H](N)[C@@H](O[C@H]2O[C@H](CN)[C@@H](O)[C@H](O)[C@H]2O)[C@H](O)[C@H]1O[C@H]1O[C@H](CO)[C@@H](O)[C@H](N)[C@H]1O
inactive: [1] | [2] | [3] | [8] | [6] | [7]

CC1(C)[C@@H]2CC[C@@]1(C)[C@H](OC(=O)CSC#N)C2
inactive: [1] | [2] | [3] | [8] | [6]

O=C1NCCN1
inactive: [1] | [2] | [3] | [8]

O=C1OC(O)C(C(Cl)Cl)=C1Cl (centres undefined)
inactive: [7] | [5]
active: [1] 13.2 µM | [2] 14.6 µM | [3] 13.3 µM | [8] 12.7 µM | [6] 25.6 µM

CC(=O)Nc1ccc(S(=O)(=O)Nc2ccc([N+](=O)[O-])cc2)cc1
inactive: [1] | [2] | [3] | [8] | [6]

O=C1N=C(O)CN1N=Cc1ccc(-c2ccc([N+](=O)[O-])cc2)o1
inactive: [1] | [2] | [3] | [8] | [6] | [7] | [5]

CC(C)(C)S
inactive: [1] | [2] | [3] | [8] | [6] | [7] | [5]

COC(=O)C1=C(C)NC(C)=C(C(=O)OC(C)(C)CN(C)CCC(c2ccccc2)c2ccccc2)C1c1cccc([N+](=O)[O-])c1 (centres undefined)
inactive: [1] | [2] | [3] | [8] | [6] | [7] | [5]

CCC1OC(=O)C[C@@H](O)[C@H](C)[C@@H](O[C@@H]2O[C@H](C)C[C@H](N(C)C)[C@H]2O)[C@@H](CC=O)C[C@@H](C)C(=O)/C=C/[C@]2(C)OC2C1C (some centres undefined)
inactive: [1] | [2] | [3] | [8] | [6] | [5]
active: [6] 35 µM | [5] 27.1 µM

CCCCCCCCCCCCCCN(C)C
inactive: [1] | [2] | [3] | [8] | [6]

NC(=O)c1cccc([N+](=O)[O-])c1
inactive: [1] | [2] | [3] | [8] | [6] | [7]

CCCCNC1CC(C)(C)NC(C)(C)C1
inactive: [1] | [2] | [3] | [8] | [6]

CCCCOc1cc(C(=O)OCCN(CC)CC)ccc1N
inactive: [1] | [2] | [3] | [8] | [6]

Nc1nnnn1-c1ccccc1
inactive: [1] | [2] | [3] | [8] | [6] | [7]
